The source of these data is ChEMBL document CHEMBL1157539, “Thousands of chemical starting points for antimalarial lead identification” (Nature, 2010).

What all share (format): functional
Assay [1] has as its system Plasmodium falciparum. As to the kind of experiment: GSK_TCMDC: Inhibition of Plasmodium falciparum 3D7 in whole red blood cells, using parasite LDH activity as an index of growth. Test compounds present at 2uM.
In assay [2] the test system is Plasmodium falciparum. Nature of the assay: GSK_TCMDC: Inhibition of Plasmodium falciparum Dd2 in whole red blood cells, using parasite LDH activity as an index of growth. Test compounds present at 2uM.
The next assay concerns HepG2. As to the kind of experiment: GSK_TCMDC: Percent inhibition of human HepG2 cell line. Test compounds present at 10uM.

Take `CN(C)CCCNCc1ccc(-c2ccc(CNCCOc3ccccc3)cc2)cc1.O=C(O)C(F)(F)F`: the Inhibition turned out to be 100% in the assay on Plasmodium falciparum [1], 53% in the assay on Plasmodium falciparum [2] and 27% in the assay on HepG2.

On to `COc1ccc(CN2CCCN(Cc3cccc(C(=O)Nc4ccc(C(C)(C)C)cc4)c3)CC2)cc1.O=C(O)C(F)(F)F`, for which the values for the Inhibition in the assay with Plasmodium falciparum [1], with Plasmodium falciparum [2] and in the assay with HepG2 were 98%, 3% and 46%, respectively.

For the compound `CO/N=C(\C)c1ccc2c(c1)CCN(CCC1CCC(NC(=O)/C=C/c3ccc(F)cc3)CC1)CC2.Cl` (stereo not drawn), the results for the Inhibition in the assay on Plasmodium falciparum [1], in the assay with Plasmodium falciparum [2] and in the assay on HepG2 were 95%, 15% and 45%, respectively.

`Cc1cn(CC(=O)Nc2cccc(-c3cccc(-c4nc5cc(C(F)(F)F)ccc5[nH]4)c3)c2)c(=O)[nH]c1=O`: the values for the Inhibition with Plasmodium falciparum [1], in the assay on Plasmodium falciparum [2] and with HepG2 were 92%, 51% and 15%, respectively.

`CN(c1ccc(NC(=O)Nc2cc(C(F)(F)F)ccc2F)cc1)c1ccnc(NCCN2CCCC2)n1.O=C(O)C(F)(F)F`: the Inhibition in the assay with Plasmodium falciparum [1] came to 93%; in the assay with Plasmodium falciparum [2], 1%; with HepG2, 94%.

On to `CC1CN(Cc2cccc(-c3ccc(-c4nc5cc(F)ccc5[nH]4)cc3)c2)CC(C)O1.O=C(O)C(F)(F)F` (stereo not drawn), for which the Inhibition in the assay on Plasmodium falciparum [1] is listed as 87%; with Plasmodium falciparum [2] it was 88%; with HepG2 it was 45%.

With `CC(C)C[C@H](NC(=O)c1cccc(F)c1)C(=O)N[C@H](/C=N/NC(=O)c1ccccc1)CCc1ccccc1`, the Inhibition with Plasmodium falciparum [1] came out at 93%; with Plasmodium falciparum [2], 71%; in the assay on HepG2, 0%.

As for `O=C(Nc1cc(C(F)(F)F)ccc1Cl)c1ccc(Cn2cc(Br)cn2)cc1`, the figures for the Inhibition with Plasmodium falciparum [1], with Plasmodium falciparum [2] and in the assay on HepG2 were 91%, 67% and 24%, respectively.

Take `CN(C)C(=O)n1cnc(S(=O)(=O)N(C)c2ccc(Cl)cc2)n1.Cl`: the Inhibition in the assay with Plasmodium falciparum [1] came to 88%; in the assay on Plasmodium falciparum [2] it was 80%; in the assay with HepG2, 7%.

In the case of `CN(/N=C/c1ccc(Cl)cc1)c1nc(NCCc2ccc(O)cc2)nc(N2CCNCC2)n1`, the Inhibition in the assay with Plasmodium falciparum [1] is given as 100%; in the assay with Plasmodium falciparum [2], 97%; in the assay with HepG2 it was 10%.

On to `COc1ccc(CNCc2ccc(-c3ccc(-c4nc5cccc(C)c5[nH]4)cc3)cc2)cc1.O=C(O)C(F)(F)F`, for which the Inhibition in the assay with Plasmodium falciparum [1] is on record as 100%; in the assay on Plasmodium falciparum [2], 97%; with HepG2, 53%.

In the case of `CN(C)CCOc1cc(NC(=O)c2ccc(-c3ccc(Cl)cc3Cl)cc2)ccc1-c1ccccc1`, the results for the Inhibition in the assay with Plasmodium falciparum [1], in the assay on Plasmodium falciparum [2] and with HepG2 were 98%, 26% and 45%, respectively.

Take `CC(C)C[C@H](NC(=O)c1cc(-c2ccc(C(C)(C)C)cc2)no1)C(=O)O.CC(C)C[C@H](NC(=O)c1conc1-c1ccc(C(C)(C)C)cc1)C(=O)O`: the Inhibition in the assay on Plasmodium falciparum [1] is given as 95%; in the assay with Plasmodium falciparum [2], 6%; in the assay with HepG2, 3%.

As for `COc1ccc2nccc([C@@H](O)CN3CCC(NC(=O)c4cc5c(F)cc(F)cc5[nH]4)CC3)c2n1`, the figures for the Inhibition with Plasmodium falciparum [1], in the assay with Plasmodium falciparum [2] and in the assay on HepG2 were 100%, 74% and 32%, respectively.

For `Clc1ccc2c(NCc3ccccn3)ccnc2c1`, the Inhibition in the assay with Plasmodium falciparum [1] came to 99%; in the assay with Plasmodium falciparum [2], 99%; in the assay on HepG2 it was 0%.

For the compound `C=CCOc1ccc(C(=O)Nc2nonc2-c2ccc(OC)c(OC)c2)cc1`, the Inhibition was determined as 100% with Plasmodium falciparum [1], 91% in the assay on Plasmodium falciparum [2] and 2% in the assay on HepG2.

For the compound `Cc1cc(O)c(-c2ccc(Sc3ccc(Cl)cc3)cc2)c(C)n1`, the Inhibition was 92% in the assay on Plasmodium falciparum [1], 84% with Plasmodium falciparum [2] and 0% in the assay on HepG2.

`CN1CCC(Oc2ccc(NC(=O)c3ccc4c(=O)n(Cc5ccccc5)cnc4c3)cc2Cl)CC1`: the Inhibition in the assay on Plasmodium falciparum [1] amounted to 95%; with Plasmodium falciparum [2], 20%; with HepG2 it was 23%.

On to `Cc1cccc(NC(c2cccs2)c2c(NC(=O)c3ccccc3)sc(C)c2C)n1` (stereo not drawn), for which the values for the Inhibition in the assay on Plasmodium falciparum [1], with Plasmodium falciparum [2] and with HepG2 were 88%, 80% and 0%, respectively.

Turning to `COc1ccc(CNC2CCN(C)CC2)cc1-c1ccc(OC)c(S(=O)(=O)NCc2ccccc2)c1.O=C(O)C(F)(F)F`, the Inhibition is 99% in the assay with Plasmodium falciparum [1], 95% in the assay with Plasmodium falciparum [2] and 10% in the assay on HepG2.

As for `Cc1ncccc1C(=O)Nc1ccc(-c2cccc(-c3nc4cccc(C)c4[nH]3)c2)cc1`, the figures for the Inhibition in the assay with Plasmodium falciparum [1], with Plasmodium falciparum [2] and in the assay on HepG2 were 95%, 31% and 6%, respectively.

Regarding `CCN1CCC(N(Cc2ccc(-c3ccc(C(F)(F)F)cc3)cc2)C(=O)Cn2c(CCc3cccc(F)c3F)nc(=O)c3ccccc32)CC1.O=C(O)C(O)C(O)C(=O)O`, the Inhibition in the assay on Plasmodium falciparum [1] was determined as 95%; in the assay with Plasmodium falciparum [2], 95%; in the assay on HepG2 it was 99%.

With `COc1ccc(NC(=O)N2CCCN(CCCCCNC(=O)/C=C/c3ccc(Cl)cc3)CC2)cc1Cl`, the Inhibition was 97% in the assay with Plasmodium falciparum [1], 1% in the assay on Plasmodium falciparum [2] and 15% in the assay with HepG2.

In the case of `CCc1cn2c3c(cc(C(=O)N[C@@H](Cc4ccccc4)[C@H](O)CNCc4cccc(C)c4)cc13)N(C)S(=O)(=O)CC2.O=CO`, the Inhibition with Plasmodium falciparum [1] worked out at 96%; in the assay on Plasmodium falciparum [2], 98%; in the assay on HepG2, 5%.

With `Cn1cc(C2CCN(CCCCNC(=O)c3ccc(C(=O)Nc4ccc(C#N)cc4)cc3)CC2)c2ccccc21`, the Inhibition in the assay on Plasmodium falciparum [1] is on record as 100%; in the assay with Plasmodium falciparum [2], 58%; in the assay with HepG2, 16%.

As to `COc1ccc(NC(=O)/C=C/c2ccccc2Cl)cc1OCCN1CCC(NCc2cccnc2)CC1`, the Inhibition in the assay on Plasmodium falciparum [1] was 100%; with Plasmodium falciparum [2] it was 88%; with HepG2 it was 12%.

As usually defined, the Inhibition is the drop in the measured response relative to a control, in per cent. A high value points to a strong effect.
